Compounds with a hit are over-represented: about 10% of the library has one in this group of screens.
3T3 cytotox – Cytotoxic Profiling in NIH 3T3 Cell Line of Diverse Libraries Using Quantitative High-Throughput Screening; NIH 3T3 viability, CellTiter-Glo ATP luminescence, 48-72 h; Potency, µM (series often up to 96.7 µM), usual class: inhibitors; 4.3% of 94,000 active; further: nearly all actives have a fitted effect of over 55% in size
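First NIH 3T3 cells are plated at 400 cells/well; next compound is pinned in; then plates incubate 48 or 72 hr at 37 °C; finally CellTiter-Glo is added and luminescence read after 10 min.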
NPR1 antag – Natriuretic polypeptide receptor (hNpr1) antagonism - Primary qHTS | HEK293 hNpr1 GloSensor cGMP, ANP-stimulated luminescence | 1.6% of 76,000 active | Atrial natriuretic peptide receptor 1 (Homo sapiens), P16066 | Potency, µM (titrated, usually from 46.3 µM), usual class: inhibitors; calls by dose curve; further: nearly all actives have a fitted effect of over 60% in size
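Compound pre-incubated 30 min at room temperature on GloSensor-loaded HEK293 cells stably carrying hNpr1 and the pGS-40F cGMP biosensor. Stimulation uses hNppA at 0.1 nM final; luminescence is taken at baseline and 20 min post-agonist.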
Luciferase inh – Firefly luciferase inhibition profiling of diverse chemical library using quantitative high-throughput screening; AID 1347043, 2019; purified P. pyralis luciferase, luminescence, biochemical; Potency, µM (highest dose often 115 µM), hits mostly inhibitors; Luciferin 4-monooxygenase (Photinus pyralis), P08659; 2.5% of 76,000 active; further: nearly all actives have a fitted effect of over 65% in size
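Cell-free enzyme assay, 10nM P. pyralis luciferase, luciferin and ATP each at 10uM. Inhibition profiled over a 6-point titration, read as luminescence.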
HEK293 tox – Cytotoxic Profiling in HEK 293 Cell Line of Diverse Libraries Using Quantitative High-Throughput Screening. HEK 293 viability, ATP luminescence (CellTiter-Glo), 48-72 h. Potency, µM (series often up to 115 µM), usual class: inhibitors. 6.6% of 94,000 active. AID 1345083, 2018; further: nearly all actives have a fitted effect of over 60% in size
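Read-out: CellTiter-Glo ATP luminescence. Cells: HEK 293, 250 cells/well. Exposure: 48 or 72 hr, 37 degree Celsius.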
GPT2 inh – Primary qHTS assay for inhibitors of Glutamate pyruvate transaminase 2 (GPT2); Alanine aminotransferase 2 (Homo sapiens), Q8TD30; Recombinant GPT2, coupled pyruvate oxidase/HRP Amplex Red fluorescence; Potency, µM (series often up to 57.7 µM), usual class: inhibitors; 0.25% of 100,000 active; AID 1671188, 2021; further: nearly all actives have a fitted effect of over 60% in size
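Inhibition is scored from Amplex Red fluorescence generated when pyruvate oxidase and HRP act on pyruvate released by GPT2. Reactions contain 10ng/uL enzyme, 250uM a-KG and 2mM L-alanine and run 30 min at room temperature.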
Each line names hits and unclear results; the compound was inactive in the other large screens. Unless noted, the call rests on the fitted dose curve; in most records, active means well fitted curve in the direction sought with a large enough effect; inconclusive means small, poorly fitted or top-dose-only effect, or another doubt; inactive means no such curve, though single readings can be large; an effect the other way counts as inactive or inconclusive.

COc1ccccc1N1CCN(C(=O)Cn2c(C)cc3nc4n(c(=O)c32)CCCCC4)CC1	3T3 cytotox 28µM, HEK293 tox inconclusive
CCOC(=O)c1ccc(NC(=O)c2ccc3c(c2)N(C)C2CCCCN2C3=O)cc1 (stereo unspecified)	3T3 cytotox inconclusive, HEK293 tox 35µM
CC1=C[C@@H](CNS(=O)(=O)c2cccc(F)c2)[C@H](C(C)C)C[C@H]1CC(=O)O	3T3 cytotox 45µM
CC1CCC2(CC1)OCC(C(=O)NCc1ccccc1F)N2C(=O)c1ccccc1F (stereo unspecified)	HEK293 tox 79µM
O=C(C1CC1)N1CCc2nc(-c3ccccc3)nc(-c3ccc(Cl)cc3)c2C1	none
Cc1cc(C)cc(-c2ccc(CN3CCCC3C(=O)NC3CC3)cc2)c1 (stereo unspecified)	3T3 cytotox inconclusive, HEK293 tox 50.1µM (no result: NPR1 antag, Luciferase inh)
Cc1nn(-c2ccccc2)c2c1C(C1CC1)N(C1CCN(Cc3cccc(C(F)(F)F)c3)CC1)C2=O (stereo unspecified)	none (no result: NPR1 antag, Luciferase inh, GPT2 inh)
O=C(NCCc1ccccc1)N1CCC(c2noc(COc3ccc(F)cc3)n2)C1 (stereo unspecified)	3T3 cytotox inconclusive, HEK293 tox 45µM, GPT2 inh inconclusive (no result: NPR1 antag, Luciferase inh)
CCN1CCCC12Cc1ccccc1CN([S+](C)(=O)[O-])C2 (stereo unspecified)	none (no result: NPR1 antag, Luciferase inh)
CCc1ccc(NC(=O)Cn2c(-c3ccccc3)nc(C)c(CCO)c2=O)cc1	3T3 cytotox 39.8µM, HEK293 tox 39.8µM
Cc1noc(C)c1-c1cc2cc(CNC(C)C)oc2c(NC2CCN(C)CC2)n1	3T3 cytotox inconclusive, HEK293 tox 63µM
COc1ccc(-c2cc(-c3ccc(OC)c(OC)c3)cn3cncc23)cc1	3T3 cytotox 40µM, HEK293 tox 71µM
COc1ccccc1C(=O)N1CC(Oc2ccc(F)cc2C)C1	3T3 cytotox inconclusive, HEK293 tox 71µM
COc1ccccc1N1CCN(C(=O)C[C@@H]2C[C@@H](C(C)C)[C@H](CC#N)C=C2C)CC1	3T3 cytotox inconclusive, HEK293 tox 35µM
CN1c2cc(C(=O)Nc3ccc(F)c(F)c3)ccc2C(=O)N2CCCCC21 (stereo unspecified)	Luciferase inh inconclusive
COc1ccccc1-c1nc2nccc(-c3cc4ccccc4o3)n2n1	3T3 cytotox inconclusive, HEK293 tox 89µM
O=C(C1CCOCC1)N1CC(Oc2cccc(-c3nc(-c4ccccc4)no3)c2)C1	3T3 cytotox inconclusive, Luciferase inh 18µM, HEK293 tox inconclusive
Cc1oc(C(O)c2cncnc2)nc1C(=O)Nc1ccc(N2CCOCC2)cc1 (stereo unspecified)	3T3 cytotox inconclusive, Luciferase inh 18µM
O=C(c1cccc2[nH]ccc12)N1CCC(n2cc(-c3nc(-c4ccccc4)no3)nn2)C1 (stereo unspecified)	3T3 cytotox inconclusive, NPR1 antag 11.2µM, Luciferase inh inconclusive, HEK293 tox inconclusive
CCN1C(=O)CCc2cc(NC(=O)CC(C)C)ccc21	none
COc1ccc(CC(=O)N2CCc3nc(C(C)C)nc(-c4ccc(O)cc4)c3CC2)cc1	3T3 cytotox inconclusive (no result: NPR1 antag, Luciferase inh)
CCC1Oc2ccc(NC(=O)C3CCCC3)cc2CN(Cc2ccc(F)cc2)C1=O (stereo unspecified)	3T3 cytotox inconclusive, HEK293 tox inconclusive
COc1ccc(-n2nc(C)c([C@@H]3C=C[C@@H](NCc4ccc(N(C)C)cc4)C3)c2C)cc1	3T3 cytotox inconclusive, NPR1 antag inconclusive, Luciferase inh 22µM, HEK293 tox inconclusive
CC(C)CNC(=O)c1cn2cc(-c3cccnc3)sc2n1	3T3 cytotox inconclusive, HEK293 tox inconclusive (no result: NPR1 antag, Luciferase inh)
O=C1NCc2ccccc2CC12CCN(C/C=C/c1ccccc1)CC2	3T3 cytotox inconclusive, HEK293 tox inconclusive (no result: NPR1 antag, Luciferase inh)
NC(=O)c1cccnc1OC1CCN(C(=O)c2ccoc2)C1 (stereo unspecified)	none
COCCCn1c(C)cnc1C1CCN(C(=O)Nc2ccc3c(c2)OCCO3)C1 (stereo unspecified)	Luciferase inh 45µM
Cc1noc(-c2nc(-c3ccc4c(c3)OCO4)no2)n1	Luciferase inh inconclusive
COc1cc(F)ccc1-c1ccnc2nc(-c3cccs3)nn12	none
COc1ccc(CNC(=O)C2CCCN2Cc2ccc(-c3cccc(OC)c3)cc2)cc1 (stereo unspecified)	3T3 cytotox 40µM, HEK293 tox 32µM (no result: NPR1 antag, Luciferase inh)

Source: PubChem BioAssay
